# Experimental data published in the supplement of paper PMC12282887.
# ± gives the standard deviation of the averaged measurements.
# Assays:
# Experiment in all cases: promoter activity interaction Z-score (Lux/OD deviation from empty-vector control); higher = stronger promoter induction by the compound
# [1] = tested on: E. coli BW25113 ompFp lux reporter
# Outline: (§1)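 E. coli BW25113, as wild type or one of three single-gene deletion strains, carried low-copy luxCDABE promoter reporters and grew in 40 µl LB Lennox in 384-well plates at 37°C, with OD600 and luminescence read every 30 min for 12 h. Each compound was run at four 1:2 dilutions in biological duplicates, integration spanned 0–8 h for wild type and 1–9 h for deletion strains, and wells under 10% of the median growth value were dropped. The score is the Z-transformed residual of growth-normalised luminescence fitted against a control.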
# [2] = tested on: E. coli BW25113 robp lux reporter
# Outline: as §1
# [3] = tested on: E. coli BW25113 soxSp lux reporter
# Outline: as §1
# [4] = tested on: E. coli BW25113 tolCp lux reporter
# Outline: as §1
# [5] = 142.3 µg/ml, genetic background: wild type
# [6] = 142.3 µg/ml, genetic background: ΔmarA
# [7] = 142.3 µg/ml, genetic background: Δrob
# [8] = 142.3 µg/ml, genetic background: ΔsoxS
# [9] = 284.5 µg/ml, genetic background: wild type
# [10] = 284.5 µg/ml, genetic background: ΔmarA
# [11] = 284.5 µg/ml, genetic background: Δrob
# [12] = 284.5 µg/ml, genetic background: ΔsoxS
# [13] = 35.6 µg/ml, genetic background: wild type
# [14] = 35.6 µg/ml, genetic background: ΔmarA
# [15] = 35.6 µg/ml, genetic background: Δrob
# [16] = 35.6 µg/ml, genetic background: ΔsoxS
# [17] = 71.1 µg/ml, genetic background: wild type
# [18] = 71.1 µg/ml, genetic background: ΔmarA
# [19] = 71.1 µg/ml, genetic background: Δrob
# [20] = 71.1 µg/ml, genetic background: ΔsoxS
smiles,measurement,setting,value
CC[C@H](C)[C@H](N)C1=N[C@H](C(=O)N[C@@H](CC(C)C)C(=O)N[C@H](CCC(=O)O)C(=O)N[C@H](C(=O)N[C@H]2CCCCNC(=O)[C@H](CC(N)=O)NC(=O)[C@@H](CC(=O)O)NC(=O)[C@H](Cc3cnc[nH]3)NC(=O)[C@@H](Cc3ccccc3)NC(=O)[C@H]([C@@H](C)CC)NC(=O)[C@@H](CCCN)NC2=O)[C@@H](C)CC)CS1 [Bacitracin],promoter activity interaction Z-score,[1]; [5],-0.463 ± 0.37
same,promoter activity interaction Z-score,[1]; [6],0.405 ± 1.2
same,promoter activity interaction Z-score,[1]; [7],-0.823 ± 0.087
same,promoter activity interaction Z-score,[1]; [8],0.0137 ± 0.45
same,promoter activity interaction Z-score,[1]; [9],1.52
same,promoter activity interaction Z-score,[1]; [10],0.962 ± 0.71
same,promoter activity interaction Z-score,[1]; [11],1.05 ± 1.1
same,promoter activity interaction Z-score,[1]; [12],1.9 ± 0.51
same,promoter activity interaction Z-score,[2]; [13],0.859 ± 0.14
same,promoter activity interaction Z-score,[2]; [14],-0.334 ± 0.088
same,promoter activity interaction Z-score,[2]; [15],0.568 ± 0.89
same,promoter activity interaction Z-score,[2]; [16],0.00456 ± 0.7
same,promoter activity interaction Z-score,[2]; [17],0.186 ± 0.99
same,promoter activity interaction Z-score,[2]; [18],0.452 ± 0.16
same,promoter activity interaction Z-score,[2]; [19],0.266 ± 0.06
same,promoter activity interaction Z-score,[2]; [20],-0.45 ± 0.04
same,promoter activity interaction Z-score,[2]; [5],-0.429 ± 0.72
same,promoter activity interaction Z-score,[2]; [6],0.326 ± 0.28
same,promoter activity interaction Z-score,[2]; [7],-0.561 ± 0.13
same,promoter activity interaction Z-score,[2]; [8],-0.919 ± 0.74
same,promoter activity interaction Z-score,[2]; [9],-0.714 ± 0.18
same,promoter activity interaction Z-score,[2]; [10],-0.548 ± 0.32
same,promoter activity interaction Z-score,[2]; [11],-0.858 ± 1
same,promoter activity interaction Z-score,[2]; [12],-0.93 ± 0.068
same,promoter activity interaction Z-score,[3]; [13],0.0222 ± 0.019
same,promoter activity interaction Z-score,[3]; [14],-0.0752 ± 0.056
same,promoter activity interaction Z-score,[3]; [15],0.145 ± 0.063
same,promoter activity interaction Z-score,[3]; [16],-0.325 ± 0.089
same,promoter activity interaction Z-score,[3]; [17],-0.173 ± 0.011
same,promoter activity interaction Z-score,[3]; [18],-0.209 ± 0.049
same,promoter activity interaction Z-score,[3]; [19],-0.232 ± 0.096
same,promoter activity interaction Z-score,[3]; [20],-0.288 ± 0.14
same,promoter activity interaction Z-score,[3]; [5],-0.325 ± 0.11
same,promoter activity interaction Z-score,[3]; [6],-0.318 ± 0.0051
same,promoter activity interaction Z-score,[3]; [7],-0.254 ± 0.028
same,promoter activity interaction Z-score,[3]; [8],-0.236 ± 0.42
same,promoter activity interaction Z-score,[3]; [9],-0.265 ± 0.017
same,promoter activity interaction Z-score,[3]; [10],-0.188 ± 0.075
same,promoter activity interaction Z-score,[3]; [11],-0.556 ± 0.091
same,promoter activity interaction Z-score,[3]; [12],0.196
same,promoter activity interaction Z-score,[4]; [13],0.175 ± 0.14
same,promoter activity interaction Z-score,[4]; [14],0.3 ± 0.76
same,promoter activity interaction Z-score,[4]; [15],-0.634 ± 0.13
same,promoter activity interaction Z-score,[4]; [16],-0.127 ± 0.13
same,promoter activity interaction Z-score,[4]; [17],-0.904 ± 0.76
same,promoter activity interaction Z-score,[4]; [18],-0.251 ± 0.39
same,promoter activity interaction Z-score,[4]; [19],-0.77 ± 0.38
same,promoter activity interaction Z-score,[4]; [20],-0.771 ± 0.63
same,promoter activity interaction Z-score,[4]; [5],-1.08 ± 0.47
same,promoter activity interaction Z-score,[4]; [6],-0.183 ± 0.34
same,promoter activity interaction Z-score,[4]; [7],-0.421 ± 0.15
same,promoter activity interaction Z-score,[4]; [8],-0.321 ± 0.69
same,promoter activity interaction Z-score,[4]; [9],-0.273 ± 0.36
same,promoter activity interaction Z-score,[4]; [10],-0.299 ± 0.51
same,promoter activity interaction Z-score,[4]; [11],-1.24 ± 0.052
same,promoter activity interaction Z-score,[4]; [12],-0.245 ± 0.87
